# Active and inactive are the calls of the source. Unless noted, no rule for the calls is given here.
# Assays:
# [1] = hit retest on RPL19A-GFP reporter strain – cell-based, S. cerevisiae, flow cytometry, cherry picks, mother/daughter gates, confirmation (AID 2270;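 active = GFP response below 50% of the DMSO control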); conditions: 3 h, at 10 µM, stronger effect = lower value, 100 = same GFP as DMSO wells
# [2] = yeast TOR pathway reporter LAP4-GFP change – cell-based, cherry picks, flow cytometry, mother/daughter gates, confirmation (AID 2271;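 active = GFP response above 150% of the DMSO control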;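 also: ratio of sample to DMSO plate mean so 100% equals DMSO level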); conditions: S. cerevisiae LAP4-GFP strain, 3 h, at 10 µM, stronger effect = higher value
# [3] = TOR pathway CIT2 reporter hit retest – S. cerevisiae, GFP fusion, cherry picks, mother/daughter gates, confirmation (AID 2274;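 active = GFP response above 150% of the DMSO level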); conditions: S. cerevisiae CIT2-GFP strain, flow cytometry, 3 h, at 10 µM, stronger effect = higher value
# [4] = system: Botulinum neurotoxin type F light chain protease (Clostridium botulinum); experiment: Clostridium botulinum type F light chain protease inhibitors, microsphere substrate cleavage, validation (AID 588459); conditions: multiplex microsphere protease substrate cleavage assay, flow cytometry; at 10 µM; stronger effect = higher value
# [5] = molecular target: Botulinum neurotoxin type A (Clostridium botulinum) (UniProt P0DPI0); experiment: BoNT/A light chain protease inhibitors, biochemical, multiplex microsphere flow cytometry, validation set (AID 588460); conditions: at 10 µM, stronger effect = higher value
# Sequence of Botulinum neurotoxin type A (Clostridium botulinum) (P0DPI0 whole entry, looked up): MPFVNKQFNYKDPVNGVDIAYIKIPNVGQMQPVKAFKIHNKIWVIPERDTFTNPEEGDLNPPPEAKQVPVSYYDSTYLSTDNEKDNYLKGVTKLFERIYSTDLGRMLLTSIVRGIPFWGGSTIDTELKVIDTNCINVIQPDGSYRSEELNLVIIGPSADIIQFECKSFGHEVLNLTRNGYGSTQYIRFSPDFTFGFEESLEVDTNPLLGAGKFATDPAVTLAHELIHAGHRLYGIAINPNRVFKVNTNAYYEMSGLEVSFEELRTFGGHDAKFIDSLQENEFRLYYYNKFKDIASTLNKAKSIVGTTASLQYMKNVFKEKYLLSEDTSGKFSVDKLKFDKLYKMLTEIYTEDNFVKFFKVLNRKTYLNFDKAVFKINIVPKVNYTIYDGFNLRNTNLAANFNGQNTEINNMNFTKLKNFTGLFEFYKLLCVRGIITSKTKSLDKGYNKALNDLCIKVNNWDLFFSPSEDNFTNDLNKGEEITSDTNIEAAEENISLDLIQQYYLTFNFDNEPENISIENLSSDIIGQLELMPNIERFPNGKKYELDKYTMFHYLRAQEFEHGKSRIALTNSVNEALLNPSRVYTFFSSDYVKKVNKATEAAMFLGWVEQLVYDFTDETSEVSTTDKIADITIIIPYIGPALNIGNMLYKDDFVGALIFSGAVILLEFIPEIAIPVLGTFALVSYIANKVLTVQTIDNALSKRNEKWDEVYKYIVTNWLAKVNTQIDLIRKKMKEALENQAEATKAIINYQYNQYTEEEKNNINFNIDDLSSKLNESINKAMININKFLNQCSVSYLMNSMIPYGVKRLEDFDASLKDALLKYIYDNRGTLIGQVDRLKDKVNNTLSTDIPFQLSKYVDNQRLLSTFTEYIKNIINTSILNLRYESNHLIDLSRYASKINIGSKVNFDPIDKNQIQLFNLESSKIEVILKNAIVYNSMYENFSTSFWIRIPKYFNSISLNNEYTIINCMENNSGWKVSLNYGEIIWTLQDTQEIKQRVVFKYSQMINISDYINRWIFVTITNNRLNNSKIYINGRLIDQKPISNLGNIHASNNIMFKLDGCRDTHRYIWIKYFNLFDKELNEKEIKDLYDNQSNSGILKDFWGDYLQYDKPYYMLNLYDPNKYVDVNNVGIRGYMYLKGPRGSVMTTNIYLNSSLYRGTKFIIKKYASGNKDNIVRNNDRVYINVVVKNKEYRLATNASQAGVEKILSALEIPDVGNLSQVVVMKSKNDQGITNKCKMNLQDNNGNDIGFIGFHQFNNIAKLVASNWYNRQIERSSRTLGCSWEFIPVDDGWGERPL
# [6] = reduced mouse 2C T cell binding to pMHC/ICAM-1 vesicles – MLPCN validation set, flow cytometry, LFA-1/ICAM-1 modulator project, pilot screen (AID 2523;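 active = response below a set limit, under 55% cells CD8-positive and vesicle-bound, and CD8 cells' 90th-percentile brightness under 279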;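 as to vesicle binding response: mean PE anti-B7-1 fluorescence of CD8+ cells relative to row control; 100% = QL9-loaded vesicles with DMSO vehicle in the same plate row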); conditions: 2C mouse CD8+ T cells, at 7 µM, stronger effect = lower value; double positive events: measured here: CD8+/vesicle+ event percentage
# [7] = molecular target: Integrin beta-1 (Homo sapiens) + Integrin alpha-4 (Homo sapiens) (UniProt P13612+P05556); experiment: alpha4beta1 integrin LIBS antibody binding reduction – U937 cells, HUTS-21 mAb, flow cytometry, validation set, VLA-4 allosteric modulator project, pilot screen (AID 2674;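 active = inhibition above 50%, about 3 SD of the validation set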;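 also: antibody binding induced by the VLA-4 ligand LDV present at three times its Kd; 0% = LDV ligand with antibody and no compound and 100% = antibody without LDV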); conditions: HUTS-21 LIBS mAb binding, at 6.7 µM, stronger effect = higher value
# Sequence of Integrin beta-1 (Homo sapiens) + Integrin alpha-4 (Homo sapiens) (P05556 whole entry, looked up): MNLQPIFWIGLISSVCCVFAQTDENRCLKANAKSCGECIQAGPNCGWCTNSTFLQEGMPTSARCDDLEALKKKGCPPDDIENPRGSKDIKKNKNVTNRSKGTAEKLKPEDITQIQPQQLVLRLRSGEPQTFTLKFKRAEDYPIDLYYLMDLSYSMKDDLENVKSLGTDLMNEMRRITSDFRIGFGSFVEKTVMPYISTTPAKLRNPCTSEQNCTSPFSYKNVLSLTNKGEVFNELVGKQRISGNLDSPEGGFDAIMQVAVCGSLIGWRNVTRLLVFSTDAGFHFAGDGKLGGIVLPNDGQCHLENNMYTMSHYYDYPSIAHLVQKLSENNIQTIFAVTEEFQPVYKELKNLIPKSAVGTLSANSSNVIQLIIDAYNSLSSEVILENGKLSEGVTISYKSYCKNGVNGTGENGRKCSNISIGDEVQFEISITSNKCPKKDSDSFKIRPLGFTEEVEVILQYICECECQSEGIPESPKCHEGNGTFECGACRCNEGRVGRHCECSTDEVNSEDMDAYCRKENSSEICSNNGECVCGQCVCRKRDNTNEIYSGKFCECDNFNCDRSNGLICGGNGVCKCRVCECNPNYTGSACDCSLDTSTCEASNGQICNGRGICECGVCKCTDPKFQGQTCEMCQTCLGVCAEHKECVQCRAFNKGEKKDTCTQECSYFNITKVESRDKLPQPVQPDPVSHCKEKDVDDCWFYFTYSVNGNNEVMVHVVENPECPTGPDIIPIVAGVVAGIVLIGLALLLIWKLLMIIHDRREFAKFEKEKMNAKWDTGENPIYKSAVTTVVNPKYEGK
# Sequence of Integrin beta-1 (Homo sapiens) + Integrin alpha-4 (Homo sapiens) (P13612 whole entry, looked up): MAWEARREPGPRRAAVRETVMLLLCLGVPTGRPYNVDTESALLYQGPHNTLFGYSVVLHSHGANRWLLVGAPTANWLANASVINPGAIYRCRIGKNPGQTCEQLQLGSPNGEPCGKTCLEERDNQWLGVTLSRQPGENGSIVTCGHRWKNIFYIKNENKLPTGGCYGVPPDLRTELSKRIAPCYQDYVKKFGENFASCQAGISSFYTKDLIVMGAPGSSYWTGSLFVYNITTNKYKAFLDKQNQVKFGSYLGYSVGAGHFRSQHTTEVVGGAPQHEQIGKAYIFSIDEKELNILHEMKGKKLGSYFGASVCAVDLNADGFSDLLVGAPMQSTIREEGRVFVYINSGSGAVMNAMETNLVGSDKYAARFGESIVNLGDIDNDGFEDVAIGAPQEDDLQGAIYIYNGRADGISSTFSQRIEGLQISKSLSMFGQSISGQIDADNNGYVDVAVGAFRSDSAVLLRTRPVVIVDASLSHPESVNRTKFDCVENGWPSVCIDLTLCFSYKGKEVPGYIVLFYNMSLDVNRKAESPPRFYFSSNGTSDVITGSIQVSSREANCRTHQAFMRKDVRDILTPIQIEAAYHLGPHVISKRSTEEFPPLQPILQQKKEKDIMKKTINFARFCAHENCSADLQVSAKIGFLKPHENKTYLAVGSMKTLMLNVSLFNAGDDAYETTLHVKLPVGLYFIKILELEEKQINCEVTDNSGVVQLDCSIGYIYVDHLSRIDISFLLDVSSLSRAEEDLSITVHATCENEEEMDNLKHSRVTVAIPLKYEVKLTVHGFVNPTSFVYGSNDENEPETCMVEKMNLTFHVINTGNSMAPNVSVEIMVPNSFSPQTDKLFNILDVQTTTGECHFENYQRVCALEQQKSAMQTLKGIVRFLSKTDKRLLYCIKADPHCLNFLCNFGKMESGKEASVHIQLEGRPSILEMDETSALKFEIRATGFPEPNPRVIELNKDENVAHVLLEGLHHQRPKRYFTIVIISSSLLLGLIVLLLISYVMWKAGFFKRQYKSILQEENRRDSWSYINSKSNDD
# [8] = calorie-restriction mimetic ROS inhibitors, yeast – validation compound set, pilot screen (AID 2706;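 active = superoxide response below 65% of plate, a cut near 3 SD across the whole screen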;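 also: yeast exposed to compound for one week at 30 degrees C before staining; 100% = mean of all compound wells on the same plate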); conditions: S. cerevisiae aging, superoxide DHE fluorescence; at 10 µM; stronger effect = lower value
# [9] = molecular target: Beta-adrenergic receptor kinase 1 (Homo sapiens) (UniProt P25098); experiment: GRK2 binders displacing RNA aptamer, biochemical, validation, human GRK2, bead flow cytometry (AID 488806;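 active = aptamer binding inhibition above 30%, about 3 SD of noise from non-fluorescent compounds; inactive = inhibition at or below 30%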); conditions: bead-bound GRK2, FAM-aptamer displacement, at 10 µM, stronger effect = higher value
# Sequence of Beta-adrenergic receptor kinase 1 (Homo sapiens) (P25098 whole entry, looked up): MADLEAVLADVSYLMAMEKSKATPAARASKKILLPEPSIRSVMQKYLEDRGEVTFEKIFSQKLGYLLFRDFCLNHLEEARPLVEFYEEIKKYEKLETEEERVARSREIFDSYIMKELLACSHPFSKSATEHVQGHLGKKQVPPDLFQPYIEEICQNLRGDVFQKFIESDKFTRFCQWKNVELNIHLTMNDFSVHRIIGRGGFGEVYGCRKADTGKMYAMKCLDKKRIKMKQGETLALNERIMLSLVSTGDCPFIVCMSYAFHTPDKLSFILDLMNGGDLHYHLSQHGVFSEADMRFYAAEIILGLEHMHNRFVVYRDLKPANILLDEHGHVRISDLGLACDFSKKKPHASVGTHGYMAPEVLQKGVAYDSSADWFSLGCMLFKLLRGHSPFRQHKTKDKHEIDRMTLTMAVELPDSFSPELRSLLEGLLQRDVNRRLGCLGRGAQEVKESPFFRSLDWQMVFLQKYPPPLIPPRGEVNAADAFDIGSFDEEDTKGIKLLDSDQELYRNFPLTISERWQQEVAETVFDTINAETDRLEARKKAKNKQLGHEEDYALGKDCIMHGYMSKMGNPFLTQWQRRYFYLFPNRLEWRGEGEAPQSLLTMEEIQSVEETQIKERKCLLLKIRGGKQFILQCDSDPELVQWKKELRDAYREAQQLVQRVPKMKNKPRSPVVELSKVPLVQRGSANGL
# [10] = molecular target: AP-2 complex subunit beta (Homo sapiens) (UniProt P63010); experiment: beta-arrestin/AP2 interaction blockers – biochemical, validation set, GST-AP2 beads, flow cytometry, pilot screen (AID 504541;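 active = inhibition above 54%, about 3 SD of non-fluorescent compounds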;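 also: AP2 carries R879A mutation and is captured from E. coli lysate; bead-bound FITC arrestin peptide fluorescence measuring arrestin peptide binding to AP2; 0% = DMSO wells and 100% = excess unlabeled arrestin peptide control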); conditions: FITC arrestin peptide, at 10 µM, stronger effect = higher value
# Sequence of AP-2 complex subunit beta (Homo sapiens) (P63010 whole entry, looked up, one chain of several): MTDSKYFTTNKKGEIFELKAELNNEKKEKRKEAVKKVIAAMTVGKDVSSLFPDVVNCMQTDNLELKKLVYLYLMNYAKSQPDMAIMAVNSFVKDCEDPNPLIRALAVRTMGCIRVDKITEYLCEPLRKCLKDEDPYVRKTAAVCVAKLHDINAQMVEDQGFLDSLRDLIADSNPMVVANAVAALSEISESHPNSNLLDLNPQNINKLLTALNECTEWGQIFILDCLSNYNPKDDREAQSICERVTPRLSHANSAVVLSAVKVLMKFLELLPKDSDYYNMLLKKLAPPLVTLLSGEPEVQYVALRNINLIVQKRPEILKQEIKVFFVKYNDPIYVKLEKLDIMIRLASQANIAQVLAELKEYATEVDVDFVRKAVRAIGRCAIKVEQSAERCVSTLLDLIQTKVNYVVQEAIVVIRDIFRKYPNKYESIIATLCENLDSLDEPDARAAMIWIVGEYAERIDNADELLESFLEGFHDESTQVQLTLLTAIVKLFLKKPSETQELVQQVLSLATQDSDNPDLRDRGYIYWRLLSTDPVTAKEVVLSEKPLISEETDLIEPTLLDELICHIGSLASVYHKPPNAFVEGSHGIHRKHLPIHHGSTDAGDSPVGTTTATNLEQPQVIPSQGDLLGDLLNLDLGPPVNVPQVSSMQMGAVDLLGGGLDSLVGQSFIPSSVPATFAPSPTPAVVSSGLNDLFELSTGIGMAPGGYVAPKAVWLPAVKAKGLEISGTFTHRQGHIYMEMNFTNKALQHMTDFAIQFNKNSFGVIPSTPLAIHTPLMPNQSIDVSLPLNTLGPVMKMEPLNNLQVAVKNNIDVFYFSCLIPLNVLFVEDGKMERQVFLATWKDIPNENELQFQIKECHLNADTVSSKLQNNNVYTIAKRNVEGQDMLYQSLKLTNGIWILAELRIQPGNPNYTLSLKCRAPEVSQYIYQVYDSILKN
# [11] = cytosolic pH regulators acting via V-ATPase – S. cerevisiae, pHLuorin, HTS validation (AID 504600; in the data active = response above about 15%;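 also: plate controls were DMSO for no effect and reference compound for full effect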); conditions: V-ATPase proton transport, at 10 µM, stronger effect = higher value
# [12] = system: anti-desmoglein-3 scFv antibody binding to human DSG3; experiment: blockers of pathogenic pemphigus antibody–desmoglein-3 binding – biochemical, validation compound set, bead-based, flow cytometry, pilot screen (AID 588368;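 active = binding below the plate cutoff, the plate median minus 3 SD, with a reading above zero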;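 also: signal is the median channel fluorescence of bead-bound GFP antibody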); conditions: Protein G beads, DSG3-Fc, scFv-GFP binding, at 10 µM, stronger effect = lower value
# [13] = molecular target: Lethal factor (Bacillus anthracis) (UniProt P15917); experiment: Bacillus anthracis lethal factor inhibition, microsphere flow cytometry protease assay, validation at 10 µM (AID 588461); conditions: multiplex microsphere protease cleavage assay, stronger effect = higher value
# [14] = Nile Red efflux blockade in pump-expressing yeast – validation compound set, multiplex, phenotypic, pilot screen (AID 588506;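 active = efflux inhibition above 0.42, the validation set average plus 4 SD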;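 also: Nile Red retained in cells so higher fluorescence means more efflux inhibition; 0 = negative control wells and 1 = enniatin B 25 µM full block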); conditions: S. cerevisiae pump-expressing triplex, Nile Red efflux flow cytometry; at 10 µM; stronger effect = higher value
# [15] = molecular target: ATP-binding cassette sub-family B member 6 (Homo sapiens) (UniProt Q9NP58); experiment: blockers of ABCB6-driven porphyrin uptake – K562-ABCB6 cells, flow cytometry, validation set, pilot screen (AID 588550;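 active = inhibition above the screen-wide mean plus 3 SD, about 51%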;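 also: 0% = DMSO wells and 100% = benzethonium chloride 70 µM positive control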); conditions: K562-ABCB6 porphyrin accumulation, 1 h, at 10 µM, stronger effect = higher value
# [16] = AML differentiation inducers, ER-HoxA9 marrow cells – cell-based, GFP/MAC1 double positive, flow cytometry, validation set, primary screen (AID 588685;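 active = differentiation response of at least 50%, scaled between solvent and reference control, from cells with both markers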;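 also: compound exposure lasts four days before antibody staining and flow analysis; 0% = DMSO wells and 100% = 5 µM fulvestrant positive control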); conditions: stronger effect = higher value
# [17] = measured here: daughter cell gate
# [18] = measured here: mother cell gate
# [19] = measured here: daughter cell gate response
# [20] = measured here: mother cell gate response
compound,measurement,setting,value
O=C(O)c1[nH]c(=O)[nH]c(=O)c1F,GFP response vs DMSO,[1],96.9% (inactive)
same,GFP response vs DMSO,[1]; [17],97.6%
same,GFP response vs DMSO,[1]; [18],95.6%
same,GFP response relative to DMSO,[2],100% (inactive)
same,GFP response relative to DMSO,[2]; [19],97.5%
same,GFP response relative to DMSO,[2]; [20],100%
same,"GFP response, % of DMSO",[3],100% (inactive)
same,"GFP response, % of DMSO",[3]; [17],99.3%
same,"GFP response, % of DMSO",[3]; [18],100%
CCN(CC)c1ccc(/C=C/[N+](=O)[O-])cc1,GFP response vs DMSO,[1],99.5% (inactive)
same,GFP response vs DMSO,[1]; [17],101%
same,GFP response vs DMSO,[1]; [18],100%
same,GFP response relative to DMSO,[2],130% (inactive)
same,GFP response relative to DMSO,[2]; [19],131%
same,GFP response relative to DMSO,[2]; [20],132%
same,"GFP response, % of DMSO",[3],104% (inactive)
same,"GFP response, % of DMSO",[3]; [17],106%
same,"GFP response, % of DMSO",[3]; [18],100%
Cc1cc(NS(=O)(=O)c2ccc(N)cc2)no1,inhibition,[4],0% (inactive)
same,inhibition,[5],0.1% (inactive)
CCC(C)N1C(=O)/C(=C\c2cnc(N(C)C)nc2)C(=O)NC1=S (stereo unspecified),GFP response vs DMSO,[1],104% (inactive)
same,GFP response vs DMSO,[1]; [17],98.4%
same,GFP response vs DMSO,[1]; [18],93.8%
same,GFP response relative to DMSO,[2],97.4% (inactive)
same,"GFP response, % of DMSO",[3],106% (inactive)
same,"GFP response, % of DMSO",[3]; [17],114%
same,"GFP response, % of DMSO",[3]; [18],90.2%
Cc1nc2ccccc2c(=O)n1-c1ccc(C(=O)O)cc1,double positive events,[6],63.4%
same,vesicle binding response,[6],165% (inactive)
same,inhibition,[7],2.93% (inactive)
same,superoxide response (% of plate),[8],96.8% (inactive)
same,aptamer binding inhibition,[9],3% (inactive)
same,inhibition,[10],34.5% (inactive)
same,response,[11],-10.1% (inactive)
same,binding (% of control),[12],101% (inactive)
same,inhibition,[4],0.9% (inactive)
same,inhibition,[5],-0.2% (inactive)
same,inhibition,[13],-5.6% (inactive)
same,efflux inhibition (fraction of control),[14],-0.43 (inactive)
same,inhibition,[15],-3% (inactive)
same,differentiation response,[16],-8.96% (inactive)
